The source of these data is the supplement of paper PMC10646978.

± gives the standard deviation.

The first assay has as its system RAW-Dual (murine macrophage reporter line). Briefly: IRF reporter (Lucia luciferase) activity fold change vs agonist alone; higher = enhanced IRF activity. The following applies: modulator concentration 10 µM; agonist: MPLA […]. In outline: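 RAW-Dual murine macrophage reporter cells were seeded at 50 000 per well in 384-well plates and pre-incubated 1 hour at 37 °C with compound pin-transferred to 10 μM final. After 1 hour, a PRR agonist was added and cells incubated overnight. Supernatant NF-κB (SEAP, QUANTI-Blue, 620 nm absorbance) and IRF (Lucia luciferase, QUANTI-Luc, luminescence) signals were divided by the mean agonist-only control on the same plate to give fold change. Two replicate plates were averaged, with errors by propagation.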
Take `Cc1ccc(F)c(NC(=O)Nc2ccc(-c3cccc4[nH]nc(N)c34)cc2)c1`: the IRF reporter came to 1.19 ± 0.38.

With `CCN(CC)C(=O)N1CCN(C)CC1.O=C(O)CC(O)(CC(=O)O)C(=O)O`, the IRF reporter was 1.16 ± 0.27.

For the molecule `O=S(=O)(Nc1ccnc2ccccc12)c1ccccc1`, the IRF reporter was 1.15 ± 0.19.

Regarding `CC(C)C(=O)c1c(C(C)C)nn2ccccc12`, the IRF reporter stood at 0.926 ± 0.088.

In the case of `CCC1OC(=O)C(C)C(OC2CC(C)(OC)C(O)C(C)O2)C(C)C(OC2OC(C)CC(N(C)C)C2O)C(C)(O)CC(C)CN(C)C(C)C(O)C1(C)O` (stereo not drawn), the IRF reporter is 0.952 ± 0.088.

`O=C(Nc1ccc(NS(=O)(=O)c2ccccc2)cc1)c1ccco1`: the IRF reporter turned out to be 0.823 ± 0.095.

With `O=C(CSC1CC(=O)N(c2ccc(C(=O)O)cc2)C1=O)Nc1ccc(F)cc1` (stereo not drawn), the IRF reporter came to 1.38 ± 0.22.

As to `CC1ON(c2ccc(Cl)c(Cl)c2)C(=O)NC1=O` (stereo not drawn), the IRF reporter came out at 1.49 ± 0.24.

On to `CCN(CC)c1ccc(C=NNc2cc(N3CCOCC3)nc(N3CCOCC3)n2)cc1`, for which the IRF reporter was 1.25 ± 0.17.

As for `COC(CNS(=O)(=O)c1ccccc1Br)c1ccc(C)s1` (stereo not drawn), the IRF reporter came out at 0.854 ± 0.098.

Consider `CN(C)CC/C=C1\c2ccccc2COc2ccccc21.Cl`, for which the IRF reporter came out at 0.876 ± 0.3.

On to `O=c1cccnn1CC1CN(c2ncc(Br)cn2)C1`, for which the IRF reporter was 1.05 ± 0.23.

On to `CCOC(=O)C1=C(C)NC(C)=C(C(=O)OCC)C1c1ccc(F)cc1`, for which the IRF reporter came out at 4.4 ± 0.55.

Consider `C#CCCCCCCCCCCCC(O)CC(O)COC(C)=O` (stereo not drawn), for which the IRF reporter worked out at 1.41 ± 0.19.

`O=C(O)c1nn(-c2ccccc2)c(=O)c2ccccc12`: the IRF reporter was determined as 0.953 ± 0.26.

On to `Cc1nnc(C(=O)NC(C)(C)c2nc(C(=O)NCc3ccc(F)cc3)c(O)c(=O)n2C)o1`, for which the IRF reporter was found to be 0.988 ± 0.076.

In the case of `OC(Cn1cncn1)(Cn1cncn1)c1ccc(F)cc1F`, the IRF reporter stood at 1.62 ± 0.18.

Consider `Cn1c(=O)[nH]c2nnc(-c3cccnc3)nc2c1=O`, for which the IRF reporter stood at 1.31 ± 0.13.

For `Cc1c(C#N)sc2nc(-c3ccccc3)nc(N=CN(C)C)c12`, the IRF reporter was 1.03 ± 0.18.

In the case of `CCC[C@@H]1C[C@@H](C(=O)N[C@@H]([C@H]2O[C@H](SC)[C@H](OP(=O)(O)O)[C@@H](O)[C@H]2O)[C@H](C)Cl)N(C)C1`, the IRF reporter is 1.15 ± 0.092.

Regarding `Cc1nc2n(c(=O)c1CCN1CCC(c3noc4cc(F)ccc34)CC1)CCCC2O` (stereo not drawn), the IRF reporter was found to be 1.14 ± 0.11.

On to `Cc1cc(C(=O)O)n[nH]1`, for which the IRF reporter was determined as 1.34 ± 0.2.

In the case of `N=C(N)Nc1ccc(Cl)cc1`, the IRF reporter came to 0.885 ± 0.099.

As to `COC(=O)C1=CN(CC2CCCO2)C=C(C(=O)OC)C1c1ccc(Cl)cc1` (stereo not drawn), the IRF reporter was determined as 1.07 ± 0.11.

For the molecule `COc1ccc(OC)c(Nc2nc(-c3c(C)nc4ncccn34)cs2)c1`, the IRF reporter was determined as 0.361 ± 0.066.

Consider `Nc1ncn([C@@H]2O[C@H](CO)[C@@H](O)[C@H]2O)c(=O)n1`, for which the IRF reporter worked out at 0.502 ± 0.1.

For the molecule `O=Cc1ccc(OCc2cccc([N+](=O)[O-])c2)c(Br)c1`, the IRF reporter was found to be 1.49 ± 0.12.

In the case of `C=C(C)COc1ccc(-c2ncncc2-c2ccccc2)c(O)c1`, the IRF reporter came out at 1.27 ± 0.13.

Consider `CC(=O)c1ccc(NC(=O)c2ccccc2C(=O)O)cc1`, for which the IRF reporter came out at 1.31 ± 0.29.

For the molecule `O=c1ccc2cc(O)c(O)cc2o1`, the IRF reporter is 1.2 ± 0.12.

For the molecule `Cc1ccsc1C(=CCCN1CCC[C@@H](C(=O)O)C1)c1sccc1C`, the IRF reporter was found to be 0.732 ± 0.082.

For `Br.CCCc1cc(-c2nc(-c3ccc(C)cc3)cs2)ccn1`, the IRF reporter amounted to 1.65 ± 0.32.

For `CCCCc1oc2ccccc2c1C(=O)c1cc(I)c(OCCN(CC)CC)c(I)c1.Cl`, the IRF reporter stood at 1.77 ± 0.15.

On to `CNC1CCC(c2ccc(Cl)c(Cl)c2)c2ccccc21.Cl` (stereo not drawn), for which the IRF reporter was determined as 2.12 ± 0.33.

As for `CN(C)CC/C=C1/c2ccccc2Sc2ccc(Cl)cc21`, the IRF reporter was 1.23 ± 0.38.

With `c1ccc(-c2ccc(C(c3ccccc3)n3ccnc3)cc2)cc1` (stereo not drawn), the IRF reporter was found to be 1.41 ± 0.15.

Turning to `Cc1[nH]c2ccccc2c1CCNCc1ccc(/C=C/C(=O)NO)cc1`, the IRF reporter came to 0.509 ± 0.06.

As to `O=C(Nc1ccc(Br)cc1)c1cccc(S(=O)(=O)NC2CCCCC2)c1`, the IRF reporter is 1 ± 0.17.

`CCC(C(=O)N1CCC2(CC1)CC2(F)F)c1ccccc1` (stereo not drawn): the IRF reporter came out at 1.36 ± 0.33.

For a further assay the test system is unchanged. Briefly: viability score (confluency relative to resting cells, overnight) (fraction); higher = more viable, active = viable (0.7 or more). The following applies: modulator concentration 10 µM. In outline: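 RAW-Dual macrophages in 384-well plates were exposed overnight to compound at 10 μM final. Confluency was imaged with IncuCyte, and two confluency masks were generated with IncuCyte software over all imaged wells. The viability score is confluency expressed relative to resting cells. Compounds were called viable if both masks exceeded 70% of resting cells.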
As for `Cc1ccc(F)c(NC(=O)Nc2ccc(-c3cccc4[nH]nc(N)c34)cc2)c1`, the viability score was 0.829 (active).

Take `CCN(CC)C(=O)N1CCN(C)CC1.O=C(O)CC(O)(CC(=O)O)C(=O)O`: the viability score is 0.995 (active).

In the case of `O=S(=O)(Nc1ccnc2ccccc12)c1ccccc1`, the viability score is 1.03 (active).

Regarding `CC(C)C(=O)c1c(C(C)C)nn2ccccc12`, the viability score was 0.957 (active).

With `CCC1OC(=O)C(C)C(OC2CC(C)(OC)C(O)C(C)O2)C(C)C(OC2OC(C)CC(N(C)C)C2O)C(C)(O)CC(C)CN(C)C(C)C(O)C1(C)O` (stereo not drawn), the viability score was 0.998 (active).

For `O=C(Nc1ccc(NS(=O)(=O)c2ccccc2)cc1)c1ccco1`, the viability score was 1 (active).

On to `O=C(CSC1CC(=O)N(c2ccc(C(=O)O)cc2)C1=O)Nc1ccc(F)cc1` (stereo not drawn), for which the viability score was 1.01 (active).

Consider `CC1ON(c2ccc(Cl)c(Cl)c2)C(=O)NC1=O` (stereo not drawn), for which the viability score was 0.998 (active).

Turning to `CCN(CC)c1ccc(C=NNc2cc(N3CCOCC3)nc(N3CCOCC3)n2)cc1`, the viability score is 0.994 (active).

Consider `COC(CNS(=O)(=O)c1ccccc1Br)c1ccc(C)s1` (stereo not drawn), for which the viability score was 0.997 (active).

Take `CN(C)CC/C=C1\c2ccccc2COc2ccccc21.Cl`: the viability score was 1.01 (active).

For `O=c1cccnn1CC1CN(c2ncc(Br)cn2)C1`, the viability score was 1 (active).

For the molecule `CCOC(=O)C1=C(C)NC(C)=C(C(=O)OCC)C1c1ccc(F)cc1`, the viability score is 0.244 (inactive).

Regarding `C#CCCCCCCCCCCCC(O)CC(O)COC(C)=O` (stereo not drawn), the viability score is 1 (active).

With `O=C(O)c1nn(-c2ccccc2)c(=O)c2ccccc12`, the viability score was 1 (active).

Take `Cc1nnc(C(=O)NC(C)(C)c2nc(C(=O)NCc3ccc(F)cc3)c(O)c(=O)n2C)o1`: the viability score is 0.992 (active).

For the molecule `OC(Cn1cncn1)(Cn1cncn1)c1ccc(F)cc1F`, the viability score was 0.988 (active).

`Cn1c(=O)[nH]c2nnc(-c3cccnc3)nc2c1=O`: the viability score was 0.881 (active).

Turning to `Cc1c(C#N)sc2nc(-c3ccccc3)nc(N=CN(C)C)c12`, the viability score is 1 (active).

Regarding `CCC[C@@H]1C[C@@H](C(=O)N[C@@H]([C@H]2O[C@H](SC)[C@H](OP(=O)(O)O)[C@@H](O)[C@H]2O)[C@H](C)Cl)N(C)C1`, the viability score is 1 (active).

With `Cc1nc2n(c(=O)c1CCN1CCC(c3noc4cc(F)ccc34)CC1)CCCC2O` (stereo not drawn), the viability score is 1 (active).

`Cc1cc(C(=O)O)n[nH]1`: the viability score is 1.02 (active).

For `N=C(N)Nc1ccc(Cl)cc1`, the viability score is 0.991 (active).

As for `COC(=O)C1=CN(CC2CCCO2)C=C(C(=O)OC)C1c1ccc(Cl)cc1` (stereo not drawn), the viability score was 1 (active).

In the case of `COc1ccc(OC)c(Nc2nc(-c3c(C)nc4ncccn34)cs2)c1`, the viability score is 0.907 (active).

In the case of `Nc1ncn([C@@H]2O[C@H](CO)[C@@H](O)[C@H]2O)c(=O)n1`, the viability score is 0.745 (active).

Consider `O=Cc1ccc(OCc2cccc([N+](=O)[O-])c2)c(Br)c1`, for which the viability score is 1 (active).

On to `C=C(C)COc1ccc(-c2ncncc2-c2ccccc2)c(O)c1`, for which the viability score was 1 (active).

For the molecule `CC(=O)c1ccc(NC(=O)c2ccccc2C(=O)O)cc1`, the viability score is 1 (active).

As to `O=c1ccc2cc(O)c(O)cc2o1`, the viability score was 0.986 (active).

Consider `Cc1ccsc1C(=CCCN1CCC[C@@H](C(=O)O)C1)c1sccc1C`, for which the viability score was 0.997 (active).

As for `Br.CCCc1cc(-c2nc(-c3ccc(C)cc3)cs2)ccn1`, the viability score was 0.993 (active).

For the molecule `CCCCc1oc2ccccc2c1C(=O)c1cc(I)c(OCCN(CC)CC)c(I)c1.Cl`, the viability score was 1 (active).

Regarding `CNC1CCC(c2ccc(Cl)c(Cl)c2)c2ccccc21.Cl` (stereo not drawn), the viability score was 0.661 (inactive).

Regarding `CN(C)CC/C=C1/c2ccccc2Sc2ccc(Cl)cc21`, the viability score is 1.02 (active).

Regarding `c1ccc(-c2ccc(C(c3ccccc3)n3ccnc3)cc2)cc1` (stereo not drawn), the viability score was 1 (active).

As for `Cc1[nH]c2ccccc2c1CCNCc1ccc(/C=C/C(=O)NO)cc1`, the viability score was 0.055 (inactive).

Turning to `O=C(Nc1ccc(Br)cc1)c1cccc(S(=O)(=O)NC2CCCCC2)c1`, the viability score was 0.983 (active).

`CCC(C(=O)N1CCC2(CC1)CC2(F)F)c1ccccc1` (stereo not drawn): the viability score is 0.911 (active).
